PLC-beta3 inh – PLC-beta3 (human) inhibition, primary screen | Q01970 | Purified PLC-beta3, fluorogenic substrate, fluorescence | inhibition, % at 12.2 µM | actives 0.18% (n = 370,000); in the data active = inhibition above about 11%;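 note: 0% = median of compound wells on plate and 100% = full blocker control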
PLCg1 inh – inhibitors of human phospholipase C gamma1; purified PLC-gamma1, fluorogenic substrate, fluorescence; inhibition, % at 12.2 µM; actives 0.84% (n = 370,000); AID 720700; in the data active = inhibition above about 9.5%
HIF act – HIF pathway transcriptional activation; U2OS HRE-luciferase reporter, luminescence; normalized: DMSO 0%, desferrioxamine 100%; activation, % at 7.5 µM (by protocol); actives 0.32% (n = 300,000); AID 1910;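 active = mean activation of at least 10% of the iron chelator positive control signal, with at least half of replicates also reaching 10%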
AHR act – human AHR activation. P35869. AHR-responsive luciferase reporter cells, luminescence. activation, % at 5 µM. actives 2.5% (n = 320,000); in the data active = activation above about 47%;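 note: 0% = vehicle wells and 100% = reference agonist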
CR mimetic SO – caloric restriction mimetics inhibiting age-related superoxide in yeast; actives 0.18% (n = 330,000); S. cerevisiae aged cells, superoxide DHE fluorescence; stronger effect = lower value; superoxide response (% of plate mean), % at 10 µM;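 active = superoxide response under a set limit, about three screen SD below normal, cut at about 65% in these data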;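 note: yeast aged for seven days with compound at 30 °C before DHE staining; 100% = average MFI of all compound-treated wells on the plate with controls excluded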
HGIII-sPLA2 inh – Blocks human group III sPLA2 activity; actives 0.56% (n = 370,000); inhibition, % at 12.2 µM; Q9NZ20; QFRET BODIPY PC-A2 liposome hydrolysis, fluorescence; AID 743126;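 active = inhibition above mean plus 3 SD of compounds lying within the high and low control bounds, cut at about 19% in these data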;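 note: 0% = median of test compound wells and 100% = no enzyme DMSO wells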
Target sequence (Q9NZ20 whole entry, looked up): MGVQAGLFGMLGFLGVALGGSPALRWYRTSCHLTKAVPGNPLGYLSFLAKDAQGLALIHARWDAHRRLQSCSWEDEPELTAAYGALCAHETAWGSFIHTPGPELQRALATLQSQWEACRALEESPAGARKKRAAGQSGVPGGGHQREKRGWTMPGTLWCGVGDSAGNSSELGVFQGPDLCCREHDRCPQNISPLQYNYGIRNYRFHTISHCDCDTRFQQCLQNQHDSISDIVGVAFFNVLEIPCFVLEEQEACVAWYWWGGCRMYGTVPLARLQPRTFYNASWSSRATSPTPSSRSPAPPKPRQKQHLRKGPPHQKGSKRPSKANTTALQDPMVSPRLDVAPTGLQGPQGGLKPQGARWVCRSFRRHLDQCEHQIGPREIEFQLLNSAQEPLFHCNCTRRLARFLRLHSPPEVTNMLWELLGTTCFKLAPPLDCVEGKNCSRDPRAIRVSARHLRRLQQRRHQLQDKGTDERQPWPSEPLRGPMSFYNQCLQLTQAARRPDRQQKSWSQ
sPLA2 confirm – human GIII-sPLA2 inhibition, confirmation; shares compounds with HGIII-sPLA2 inh; recombinant hGIII-sPLA2, BODIPY PC-A2 QFRET fluorescence; inhibition, % at 12.2 µM; actives 34% (n = 2,000);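 active = mean inhibition across triplicates above the hit cutoff set in the earlier primary screen, cut at about 19% in these data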;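 note: 0% = enzyme with DMSO and 100% = DMSO wells lacking enzyme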
BODIPY interf – optically interferes with 535nm fluorescence in sPLA2 counter-screen; shares compounds with HGIII-sPLA2 inh; BODIPY FL product fluorescence interference, QFRET; inhibition, % at 12.2 µM; actives 8.5% (n = 2,000);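 active = average inhibition above the solvent-only control mean plus 3 SD, cut at about 6% in these data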;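 note: 0% = DMSO with substrate plus product and 100% = DMSO with substrate alone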
BODIPY interf DR – 535nm optical interference dose response, HGIII-sPLA2 counter-screen; shares compounds with HGIII-sPLA2 inh; BODIPY FL product fluorescence interference, cell-free; IC50, µM; 240 tested, under 10 active; AID 743455;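 active = IC50 at or below 10 µM; inactive = IC50 above 10 µM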
Starred values were filed as active, the others as inactive; x = no result shown. Only some compounds are listed: those with a hit (about 3.9% of all), similar ones and a draw of the others.

SMILES	PLC-beta3 inh	PLCg1 inh	HIF act	AHR act	CR mimetic SO	HGIII-sPLA2 inh	sPLA2 confirm	BODIPY interf	others
CCOC(=O)C1=C(N)Oc2ccc3ccccc3c2C1c1cccnc1 (stereo not given)	2.3	3.5	-2.2	27.1	97.1	3.0	x	x
Cc1cccc(-c2cccc3c4c([nH]c23)[C@@H]2C[C@H](N(C)C(=O)C3CCCCC3)[C@H]([C@H](C)O)CN2CC4)c1	-48.8	-40.0	x	x	x	2.8	x	x
COCCOc1ccc(C(F)(F)F)cc1NC(=O)COC(=O)c1cc[n+]([O-])cc1	-3.0	4.4	-0.3	3.9	105.0	-3.5	x	x
CCCC1CCC2(CCCN2CCOC(=O)Nc2ccccc2)CC1 (stereo not given)	-1.1	-1.2	x	x	x	-18.7	x	x
COc1ccc(OCC(=O)NNc2nc3ccccc3s2)cc1	-7.4	-5.8	0.3	16.8	92.9	13.0	x	x
O=C(Nc1nnc([C@@H]2C[C@H](O)[C@@H](CO)O2)s1)c1ccccc1Cl	-0.7	7.0	x	x	x	19.5*	0.0	-1.6
CC(=O)NC(c1ccc(Cl)cc1Cl)c1ccc2cccnc2c1O (stereo not given)	-23.0	-14.0	246.1*	x	103.7	19.4*	23.0*	-8.8
S=C(NCC1CCCCC1)Nc1cccnc1	0.3	0.9	-0.4	5.7	105.4	22.6*	6.5	-5.5
Cc1cc(C)c(C)c(N=Nc2nc3ccccc3n2C)c1C	-4.7	-7.9	2.5	42.5	94.5	20.5*	39.2*	-2.9	BODIPY interf DR=>122
CCN(CC)c1ccc(C(NC(=O)C(C)C)c2ccc3cccnc3c2O)cc1 (stereo not given)	-4.0	-8.2	x	x	x	36.1*	22.6*	-2.0
COc1ccc(-c2cc(NC(=O)Cc3c[nH]c4ccccc34)ccc2Nc2cccnc2)cc1F	-2.1	1.5	x	x	x	-24.3	x	x
CC(C)Oc1ccc(CC(=O)NNC(=S)Nc2ccccc2)cc1	0.3	4.1	-0.1	-0.6	101.6	28.9*	29.5*	-4.6	BODIPY interf DR=>122
CCN1C(=O)/C(=C2/C=Cc3ccccc3N2CC)SC1=S	1.0	-0.6	-0.3	12.6	81.5	21.1*	43.0*	4.7	BODIPY interf DR=>122
CCCCN(C)S(=O)(=O)c1c(C)[nH]c(=O)[nH]c1=O	0.4	-2.3	-0.7	-1.4	81.3	19.4*	1.8	-3.6
COc1ccccc1/C=N/NC(=O)CC(=O)NCc1cccnc1	-0.3	1.6	-0.5	12.3	119.6	-3.1	x	x
CC(C)c1cc(C(=O)Nc2sc3c(c2C#N)CCC3)no1	x	x	0.3	-2.9	84.1	x	x	x
Cc1ccc(Cn2c([N+](=O)[O-])cnc2C)cc1	-4.7	3.7	-1.9	-2.1	101.6	21.9*	8.5	-0.2
Cn1c2ccc(F)cc2c2ncn(CC3CCCO3)c(=O)c21 (stereo not given)	-16.3	-4.0	x	5.8	92.2	20.7*	-0.6	-5.1
O=C(COc1ccc(Cl)cc1)NCCNc1ccc([N+](=O)[O-])cc1	-3.5	-1.6	0.4	4.9	93.5	-18.4	x	x
CCCCOC(=O)Nc1ccccc1C(=O)N1CCCC1	-7.1	-9.6	0.3	-1.6	113.8	21.7*	1.8	-9.3
CCN(CC(=O)Nc1ccc(OC)cc1)C(=O)c1ccc(OCc2c(C)noc2C)cc1	-2.2	-0.5	x	x	x	-1.8	x	x
COc1ccc2nc(NC(=O)C3CCN(S(=O)(=O)c4cnc[nH]4)CC3)sc2c1	-2.7	-1.2	-1.6	2.4	103.7	-29.1	x	x
Cc1cc2nc(-c3ccccc3)cc(=O)n2[nH]1	-195.0	-143.5	0.2	2.7	114.2	0.5	x	x
S=c1[nH]c(-c2ccccc2)cn1/N=C/c1cccs1	-73.8	-54.0	1.7	66.6*	78.1	24.3*	37.5*	11.6*
CN(C)c1ccc(-c2nn3c(-c4ccco4)nnc3s2)cc1	-20.9	-12.5	x	x	x	6.8	x	x
Cc1ccc2c(c1)C(=O)C(=O)N2CCOc1ccccc1	-10.9	-0.4	0.3	-2.2	108.4	25.3*	12.9	-1.2
